# Screening data from PubChem BioAssay.
# CYP2C19 inhib – inhibitors of human CYP2C19; P33261; CYP2C19 Supersomes, luciferin-H EGE luminescence, 30 min; inhibition, % at 5 µM; actives 21% (n = 96,000); AID 778;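 active = CYP2C19 inhibition above a set limit at 5 µM in the primary screen, cut at about 50% in these data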;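 also: plate controls were negative control wells for no effect and 2.5 mM tranylcypromine positive control for full effect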
# CYP2C9 act – CYP2C9 (human) activation; P11712; recombinant CYP2C9, luciferin-H conversion, luminescence; stronger effect = higher value; factor 1 = untreated enzyme, 0 = blocked; activation factor at 5 µM; actives 1.4% (n = 96,000);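 active = activation factor of 2 or more for CYP2C9 at a 5 µM dose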;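 also: 0 = sulfaphenazole-blocked wells and 1 = vehicle-only wells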
# CYP2C9 inhib – inhibitors of human CYP2C9. P11712. CYP2C9 Supersomes, luciferin-H conversion, luminescence. inhibition, % at 5 µM. actives 20% (n = 96,000);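 active = blocking of liver enzyme CYP2C9 beyond about 50% at 5 µM, limit read from the data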
# Cav32 inh – inhibitors of human Cav3.2 T-type calcium channel; O95180; Cav3.2-expressing cells, Fluo-4 calcium fluorescence FDSS; stronger effect = lower value; B-score at 10 µM; actives 4% (n = 100,000); AID 449739;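 active = single-dose well whose peak fluorescence ratio is a statistical outlier from its plate by either plate-standardised score or position-corrected B-score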
# Target sequence (O95180 whole entry, looked up): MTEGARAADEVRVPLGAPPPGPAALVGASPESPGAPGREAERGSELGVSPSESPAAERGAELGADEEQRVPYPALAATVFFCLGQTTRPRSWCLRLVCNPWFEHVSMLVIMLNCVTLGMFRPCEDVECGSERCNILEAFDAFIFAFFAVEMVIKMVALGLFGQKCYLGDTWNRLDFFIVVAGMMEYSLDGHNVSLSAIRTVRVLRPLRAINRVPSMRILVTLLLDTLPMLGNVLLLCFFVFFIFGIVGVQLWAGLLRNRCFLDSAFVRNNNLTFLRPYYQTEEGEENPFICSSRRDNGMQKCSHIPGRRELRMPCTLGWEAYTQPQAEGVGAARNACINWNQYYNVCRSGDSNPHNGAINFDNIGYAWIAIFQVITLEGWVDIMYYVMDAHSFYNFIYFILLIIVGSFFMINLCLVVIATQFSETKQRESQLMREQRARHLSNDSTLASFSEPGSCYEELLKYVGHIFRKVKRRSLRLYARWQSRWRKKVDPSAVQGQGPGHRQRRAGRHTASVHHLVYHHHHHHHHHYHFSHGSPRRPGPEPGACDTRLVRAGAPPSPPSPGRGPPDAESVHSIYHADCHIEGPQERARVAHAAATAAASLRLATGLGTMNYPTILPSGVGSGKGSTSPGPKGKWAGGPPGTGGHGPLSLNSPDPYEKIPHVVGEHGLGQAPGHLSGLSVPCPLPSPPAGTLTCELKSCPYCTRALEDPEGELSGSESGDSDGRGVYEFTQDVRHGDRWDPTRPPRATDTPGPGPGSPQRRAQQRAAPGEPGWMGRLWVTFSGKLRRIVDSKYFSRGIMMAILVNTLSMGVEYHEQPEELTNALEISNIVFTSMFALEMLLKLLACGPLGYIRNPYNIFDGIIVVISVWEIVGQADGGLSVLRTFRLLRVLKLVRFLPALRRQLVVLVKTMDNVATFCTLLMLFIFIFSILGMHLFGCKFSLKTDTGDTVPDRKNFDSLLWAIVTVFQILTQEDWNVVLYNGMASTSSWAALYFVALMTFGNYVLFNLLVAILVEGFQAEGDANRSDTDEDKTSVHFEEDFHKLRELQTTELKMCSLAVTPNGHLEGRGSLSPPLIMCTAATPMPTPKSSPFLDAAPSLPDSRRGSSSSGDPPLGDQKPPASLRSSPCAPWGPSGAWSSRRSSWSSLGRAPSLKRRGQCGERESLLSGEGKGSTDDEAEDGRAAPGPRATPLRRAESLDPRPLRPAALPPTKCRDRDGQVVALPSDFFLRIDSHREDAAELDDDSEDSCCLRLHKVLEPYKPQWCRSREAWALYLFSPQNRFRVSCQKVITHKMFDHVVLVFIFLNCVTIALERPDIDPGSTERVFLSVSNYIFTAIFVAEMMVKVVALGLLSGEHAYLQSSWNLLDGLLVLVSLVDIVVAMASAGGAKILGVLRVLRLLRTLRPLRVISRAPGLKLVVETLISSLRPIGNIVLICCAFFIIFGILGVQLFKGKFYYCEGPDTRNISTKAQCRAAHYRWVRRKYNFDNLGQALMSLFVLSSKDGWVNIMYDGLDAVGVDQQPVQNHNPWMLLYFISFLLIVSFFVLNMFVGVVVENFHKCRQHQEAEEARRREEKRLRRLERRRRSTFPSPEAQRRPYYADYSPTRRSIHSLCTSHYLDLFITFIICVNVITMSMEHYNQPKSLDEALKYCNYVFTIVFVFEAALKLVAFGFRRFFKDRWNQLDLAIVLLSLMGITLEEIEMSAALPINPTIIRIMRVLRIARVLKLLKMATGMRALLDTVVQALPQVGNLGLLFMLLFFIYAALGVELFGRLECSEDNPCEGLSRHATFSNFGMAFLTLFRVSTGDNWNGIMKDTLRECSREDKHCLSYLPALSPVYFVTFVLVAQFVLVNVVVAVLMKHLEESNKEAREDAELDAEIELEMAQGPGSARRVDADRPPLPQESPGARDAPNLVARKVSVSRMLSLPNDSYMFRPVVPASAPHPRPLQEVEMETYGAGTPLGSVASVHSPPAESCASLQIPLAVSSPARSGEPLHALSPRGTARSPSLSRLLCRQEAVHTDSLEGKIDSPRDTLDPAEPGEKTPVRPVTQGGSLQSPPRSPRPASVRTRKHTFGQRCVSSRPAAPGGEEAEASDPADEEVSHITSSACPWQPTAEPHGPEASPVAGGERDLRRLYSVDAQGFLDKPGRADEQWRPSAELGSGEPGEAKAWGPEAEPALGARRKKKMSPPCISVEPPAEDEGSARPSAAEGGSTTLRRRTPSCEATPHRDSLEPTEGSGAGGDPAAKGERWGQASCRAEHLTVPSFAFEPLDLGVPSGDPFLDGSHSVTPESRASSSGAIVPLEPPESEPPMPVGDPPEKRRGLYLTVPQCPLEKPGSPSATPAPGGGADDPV
# CYP2C19 activ – cytochrome P450 2C19 (human) activation. P33261. recombinant CYP2C19, luciferin-H EGE luminescence; stronger effect = higher value; 0 = fully inhibited enzyme, 1 = untreated enzyme. activation factor at 5 µM. 96,000 tested, under 10 active. AID 1025;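 active = activation factor of at least 2 at 5 µM in the primary screen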;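 also: 0 = wells with 2.5 mM tranylcypromine and 1 = vehicle-only wells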
# * = called active by the depositor; x = no result given. Hits are enriched below; roughly 27% of the tested compounds scored in any of these assays.
SMILES,CYP2C19 inhib,CYP2C9 act,CYP2C9 inhib,Cav32 inh,CYP2C19 activ
CCN(CC)S(=O)(=O)c1csc(C(=O)NCc2ccccc2)c1,18,0.6,45,-0.41,0.8
CC(C)c1ccc(NC(=O)C(c2ccccc2)N(C)C(=O)CCc2c[nH]c3ccccc23)cc1 (configuration not stated),x,x,x,-0.84,x
O=C(N/N=C/c1cccc(Oc2ccccc2)c1)c1ccccc1Br,30,0.4,63*,-2.8,0.7
COc1ccc(-c2cc(-c3ccccc3)nc(-c3ccc4c(c3)NC(=O)CO4)c2)cc1,8,0.7,33,-0.96,0.9
O=C(Cn1c(C(F)(F)F)nc2ccccc21)c1ccc(F)cc1,47,0.7,31,x,0.5
O=C(Nc1nc(-c2ccc(S(=O)(=O)N3CCCC3)cc2)cs1)C1COc2ccccc2O1 (configuration not stated),62*,0.1,92*,-3.2,0.4
CC(Sc1nnc(N)s1)c1ccccc1Cl (configuration not stated),96*,0.5,51*,0.57,0
CC1CCN(CC(=O)Nc2ccccc2C#N)CC1,75*,0.7,31,0.37,0.2
CCN(CCNC(=O)CN1CCN(Cc2ccc(Cl)cc2)C1=O)c1ccccc1,57*,0.5,52*,-4*,0.4
COCCOC(=O)C1=C(C)N=C2SCCC(=O)N2C1/C=C/c1ccccc1 (configuration not stated),81*,0.1,93*,-0.14,0.2
Cc1ccc2c(c1)C(c1ccc(F)cc1)N(C(=O)C1CC1)CC(=O)N2 (configuration not stated),20,0.8,19,x,0.8
O=C(Nc1ccc(Cl)c(Cl)c1)N1CCSC1c1ccco1 (configuration not stated),43,0.4,59*,-7.7*,0.6
CCCc1cc(C(=O)N2CCN(C(c3ccccc3)c3ccccc3)CC2)no1,6,0.2,83*,-2.1,0.9
O=C(NNc1nc(-c2ccccc2)cs1)c1ccccc1,40,0.5,53*,x,0.6
O=C(NCc1ccc2c(c1)OCO2)c1cccc(S(=O)(=O)N2CCCCC2)c1,x,x,x,-1.4,x
COc1ccccc1OCCCn1cc(C#N)c2ccccc21,100*,0,95*,-4.5*,0
Cc1ccc(NCc2nnc(SCC(N)=O)n2CCc2ccccc2)cc1,2,1.1,-14,-0.55,1
COc1ccc(NC(=O)Nc2ccc(OC)cc2)cc1,-6,1.2,-23,x,1.1
O=C(O)C1=C[C@H](c2cccs2)C[C@H](OCc2ccc(CO)cc2)O1,x,x,x,0.34,x
Cc1cc(C)c2nc(C(F)(F)F)nc(NCCCN3CCOCC3)c2c1,34,0.7,32,-3.6,0.7
Cc1[nH]c2ccccc2c1C1(O)C(=O)N(C(C)C)c2ccccc21 (configuration not stated),95*,0.9,6,-2.9,0.1
CCOc1ccc(N/C(C)=C/C(=O)c2ccc(C)o2)cc1,52*,0.8,21,-1.6,0.5
O=C(CSc1nc2ncccc2[nH]1)NCCc1ccccc1,x,x,x,0.069,x
CCCC(C(=O)Nc1nccs1)c1ccccc1 (configuration not stated),54*,0.5,48,-2.8,0.5
CCCN(Cc1cc2ccc(C)cc2[nH]c1=O)C(=O)c1cccnc1,-5,1.2,-17,0.58,1
SMILES,CYP2C19 inhib,CYP2C9 act,CYP2C9 inhib,Cav32 inh,CYP2C19 activ
O=C(/C=C/c1ccccc1)c1ccccc1,x,x,x,-0.74,x
c1ccc(-c2noc(CN3CCN(c4ccccc4)CC3)n2)cc1,71*,0.6,45,-1.9,0.3
O=C(CCc1nc(-c2ccccc2)c(-c2ccccc2)o1)OCc1ccc(Br)cc1,58*,0.2,81*,-3.5,0.4
COc1ccc(N2CCN(C(=O)c3cn(C4CCCC4)c(=O)c4c3c3ccccc3n4C)CC2)cc1,77*,0.1,90*,x,0.2
CCOC(=O)c1c(C)[nH]c(C(=O)Nc2ccc3c(c2)OCO3)c1C,86*,0.7,34,x,0.1
COc1ccc(/C=N/NC(=O)CCCC(=O)NC2CCCCC2)cc1,-1,1,-2,0.54,1
c1ccc2c(c1)nc1n2C2(N3CCOCC3)CCCC2C1N1CCOCC1 (configuration not stated),13,0,99*,x,0.9
CSC1=NCCN1C(=O)c1ccc2c(c1)OCO2,10,0.9,5,0.44,0.9
